# Results: PubChem BioAssay (Tox21)
# Results filed as inconclusive are left out. Values without a mark were called inactive. Activity calls are given as the source filed them. Calls come from the whole dose curve.
# Test: qHTS assay for small molecule agonists of the p53 signaling pathway - cell viability (AID 651633); note: nearly all actives have a fitted effect of over 30% in size;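 for activity change, negative = cytotoxicity: p53RE-bla HCT reporter cells with a stable beta-lactamase p53 reporter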
# Conditions: p53RE-bla HCT-116 viability, ATP luminescence, 16 h; series mostly up to 83.3 µM; activity change, negative = cytotoxicity: at the top concentration
# From the text: National Center for Advancing Translational Sciences [NCATS]
# NIH Chemical Genomics Center [NCGC]
# U.S. Environmental Protection Agency [EPA]
# National Institutes of Environmental Health Sciences [NIEHS]
# National Toxicology Program [NTP]
# U.S. Food and Drug Administration [FDA]
# p53, a tumor suppressor protein, is activated following cellular insult, including DNA damage and other cellular stresses. The activation of p53 regulates cell fate by inducing DNA repair, cell cycle arrest, apoptosis, or cellular senescence. The activation of p53, therefore, is a good indicator of DNA damage and other cellular stresses. […] The activation of the reporter gene under culture conditions can be detected by fluorescence intensity. This cell line was used to screen the Tox21 compound library in a 1536-well plate format and to identify agonists that activate the p53 signaling pathway.
# Tox21 Assay Protocol Summary:
# The p53RE-bla cells were dispensed at 4,000 cells/5 ul/well in 1536-well black wall/clear bottom plates using a Multidrop dispenser. After the assay plates were incubated at a 37 C/5% CO2 incubator for 5 hours, 23 nL of compounds dissolved in DMSO, positive controls or DMSO only was transferred to the assay plate by a pin tool. The plates were incubated at 37 C for 16 hours. After 1 uL of LiveBLAzerTM B/G FRET substrate was added using a Flying Reagent Dispenser, the plates were incubated at room temperature for 2 hours, and fluorescence intensity was measured by an Envision plate reader.
# For cell viability readout that measures cytotoxicity, 4 ul/well of CellTiter-Glo reagent was added into the assay plates using a Flying Reagent Dispenser. After 30 min incubation at room temperature, the luminescence intensity in the plates was measured using a ViewLux plate reader.
# % is set by controls: 0 for no effect and ±100 for the full control effect; potency is the fitted concentration of half-maximal effect.
SMILES,"activity change, negative = cytotoxicity",Potency
C[C@H](N)C(=O)N[C@@H](C)P(=O)(O)O,-15.4%,–
COc1c(O[C@@H]2O[C@H](CO)[C@@H](O)[C@H](O)[C@H]2O)cc2c(c1OC)-c1ccc(SC)c(=O)cc1[C@@H](NC(C)=O)CC2,12.4% [at 39.1 µM],–
Cc1cc(-c2ccc(N=Nc3c(S(=O)(=O)O)cc4cc(S(=O)(=O)O)cc(N)c4c3O)c(C)c2)ccc1N=Nc1c(S(=O)(=O)O)cc2cc(S(=O)(=O)O)cc(N)c2c1O,-27%,–
c1ccc2c(CCC3CCNCC3)c[nH]c2c1,-11%,–
CCNC(=O)[C@@H]1CCCN1C(=O)[C@H](CCCN=C(N)N)NC(=O)[C@H](CC(C)C)NC(=O)[C@@H](CC(C)C)NC(=O)[C@H](Cc1ccc(O)cc1)NC(=O)[C@H](CO)NC(=O)[C@H](Cc1c[nH]c2ccccc12)NC(=O)[C@H](Cc1cnc[nH]1)NC(=O)[C@@H]1CCC(=O)N1,14.5%,–
O=c1[nH]cnc2[nH]cc(CN3CCCCC3)c12,7.18%,–
NC(N)=NCC1COc2ccccc2O1 (stereo not given),-20.3%,–
CO[C@H]1C[C@@H]2CC[C@@H](C)[C@@](O)(O2)C(=O)C(=O)N2CCCC[C@H]2C(=O)O[C@H]([C@H](C)C[C@@H]2CC[C@@H](OCCO)[C@H](OC)C2)CC(=O)[C@H](C)/C=C(\C)[C@@H](O)[C@@H](OC)C(=O)[C@H](C)C[C@H](C)/C=C/C=C/C=C/1C,–,21.1 µM (active)
CCCCCCCCCCCCCCCC(=O)OC[C@@H](COP(=O)([O-])OCC[N+](C)(C)C)OC(=O)CCCCCCCCCCCCCCC,-10.1%,–
O=C(CCCN1CCC(C(=O)c2ccc(F)cc2)CC1)c1ccc(F)cc1,-10.6%,–
COC(=O)[C@@H](N)CS,-16.1%,–
CCC(Cc1c(I)cc(I)c(O)c1I)C(=O)O (stereo not given),9.33%,–
C[C@]12CCC(=O)C[C@@H]1CC[C@@H]1[C@@H]2CC[C@]2(C)C=CC[C@@H]12,-20.5%,–
Cc1c(N)nc(C(CC(N)=O)NCC(N)C(N)=O)nc1C(=O)NC(C(=O)NC(C)C(O)C(C)C(=O)NC(C(=O)NCCc1nc(-c2nc(C(=O)NCCCN[C@@H](C)c3ccccc3)cs2)cs1)C(C)O)C(O[C@@H]1O[C@@H](CO)[C@@H](O)[C@H](O)[C@@H]1O[C@H]1O[C@H](CO)[C@@H](O)[C@H](OC(N)=O)[C@@H]1O)c1cnc[nH]1 (stereo not given in full),-29.9%,–
CC(NNC(=O)c1ccccc1)c1ccccc1 (stereo not given),-9.79%,–
COc1ccc(C2(C#N)CCC(C(=O)O)CC2)cc1OC1CCCC1 (stereo not given),-12.2%,–
CCCCCCCCCCCCCCCCCC(=O)OC[C@@H](O)[C@H]1OC[C@H](O)[C@H]1O,2.6%,–
COC(=O)C1=C(C#N)NC(C)=C(C(=O)OC(C)C)C1c1cccc([N+](=O)[O-])c1 (stereo not given),-7.2%,–
CC1(C)S[C@@H]2[C@H](NC(=O)Cc3ccccc3)C(=O)N2[C@H]1C(=O)O,-6.79%,–
CO[C@H]1C[C@H](O[C@H]2[C@H](C)O[C@@H](O[C@@H]3/C(C)=C/C[C@@H]4C[C@@H](C[C@]5(C=C[C@H](C)[C@@H](C6CCCCC6)O5)O4)OC(=O)[C@@H]4C=C(C)[C@@H](O)[C@H]5OC/C(=C\C=C\[C@@H]3C)[C@]54O)C[C@@H]2OC)O[C@@H](C)[C@@H]1O,–,6.68 µM (active)

SMILES,"activity change, negative = cytotoxicity",Potency
O=P(O)(O)OC[C@H](O)CO,18.3%,–
Nc1nc2c(c(=O)[nH]1)N(C=O)C(CNc1ccc(C(=O)N[C@@H](CCC(=O)O)C(=O)O)cc1)CN2 (stereo not given in full),13% [at 39.1 µM],–
N=C(N)c1ccc(OCCCOc2ccc(C(=N)N)cc2Br)c(Br)c1,1.1%,–
O=[n+]1ccn([O-])c2ccccc21,22.6%,–
O=C[C@H](O)[C@@H](O)[C@H](O[C@H]1O[C@H](CO)[C@@H](O[C@H]2O[C@H](CO)[C@@H](O)[C@H](O)[C@H]2O)[C@H](O)[C@H]1O)[C@H](O)CO,-4.87%,–
CCCCCCCCCCCCCCCCCC(=O)[O][Al],13.9%,–
CN[C@@H]1CCc2[nH]c3ccc(C(N)=O)cc3c2C1,3.83%,–
O=C1N=C2SCCN2C(=O)C1Cc1ccc(Cl)cc1 (stereo not given),5.46%,–
CCN(CC)CCC(=O)N1c2ccccc2Sc2ccc(Cl)cc21,15.6%,–
O=C(O[C@H]1CN2CCC1CC2)N1CCc2ccccc2[C@@H]1c1ccccc1,-12.7%,–
CCC(=O)OCC(=O)[C@@]1(OC(=O)CC)[C@H](C)C[C@H]2[C@H]3[C@H]([C@@H](O)C[C@@]21C)[C@@]1(C)C=CC(=O)C=C1C[C@H]3Cl,-12.9% [at 39.1 µM],–
O=C(O)c1ccc(OCCn2ccnc2)cc1,13.1%,–
CC(C)NCC(O)COc1ccccc1-n1cccc1 (stereo not given),25.3%,–
O=C(Nc1ccc(Br)cc1)c1cc(Br)c(Br)s1,–,29.8 µM (active)
O=C(c1cc2ccccc2o1)N1CCN(Cc2ccccc2)CC1,9.9%,–
O=C1CCC(=O)N1CO,14%,–
CO[C@@H]1[C@@H](O[C@@H]2O[C@H](C)[C@@H](O[C@H]3C[C@@](C)(O)[C@@H](OC(=O)CC(C)C)[C@H](C)O3)[C@H](N(C)C)[C@H]2O)[C@@H](CC=O)C[C@@H](C)C(=O)/C=C/C2OC2C[C@@H](C)OC(=O)C[C@H]1OC(C)=O (stereo not given in full),-19.4%,–
CC(C)C[C@H](NC(=O)[C@@H](Cc1c[nH]c2ccccc12)NC(=O)[C@H](Cc1ccc(O)cc1)NC(=O)[C@H](CO)NC(=O)[C@H](Cc1c[nH]c2ccccc12)NC(=O)[C@H](Cc1cnc[nH]1)NC(=O)[C@@H]1CCC(=O)N1)C(=O)N[C@@H](CCCN=C(N)N)C(=O)N1CCC[C@@H]1C(=O)NCC(N)=O,21.2%,–
CC(CN1c2ccccc2Sc2ccc(S(=O)(=O)N(C)C)cc21)N(C)C (stereo not given),6.47%,–
CN1C(=O)CN2CCc3ccccc3C2c2cc(Cl)ccc21 (stereo not given),7.06%,–
